# Laboratory results from PubChem BioAssay (NCATS).
# Records with an inconclusive call do not appear. Entries that show only a call come without a potency. Active and inactive are the calls of the source. Calls follow the shape of the dose curve; as a rule, active = well fitted inhibition curve with a large enough effect; inconclusive = small, poorly fitted or top-dose-only effect, or effect the other way; inactive = flat fitted curve, though single readings scatter.
# Target: ATP-dependent 6-phosphofructokinase (Trypanosoma brucei brucei) (UniProt O15648)
# Sequence (O15648 whole entry, looked up): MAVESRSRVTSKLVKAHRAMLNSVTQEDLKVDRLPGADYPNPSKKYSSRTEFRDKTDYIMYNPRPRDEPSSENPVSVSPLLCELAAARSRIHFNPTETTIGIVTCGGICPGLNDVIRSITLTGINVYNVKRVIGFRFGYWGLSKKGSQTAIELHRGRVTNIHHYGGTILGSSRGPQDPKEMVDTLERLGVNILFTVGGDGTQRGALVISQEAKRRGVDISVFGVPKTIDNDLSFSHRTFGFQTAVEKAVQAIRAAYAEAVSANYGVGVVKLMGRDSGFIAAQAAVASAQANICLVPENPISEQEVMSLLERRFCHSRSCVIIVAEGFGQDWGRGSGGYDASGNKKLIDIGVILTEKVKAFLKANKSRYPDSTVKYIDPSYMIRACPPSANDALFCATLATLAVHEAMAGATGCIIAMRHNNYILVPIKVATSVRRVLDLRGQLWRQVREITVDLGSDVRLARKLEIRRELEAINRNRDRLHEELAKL
# Experiment: qHTS Assay to Find Inhibitors of T. brucei phosphofructokinase: hit validation (AID 492961);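 also: luminescence reports ADP formed as PFK phosphorylates fructose-6-phosphate with ATP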
# Settings: T. brucei PFK, ADP-Glo luminescence; series mostly up to 51.4 µM
# How it was run: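 ADP-Glo luminescence read-out of ADP formed by 1.25 nM PFK from 0.1 mM ATP and 0.5 mM F6P (TEA pH 8.0, 45 min, RT). Compounds titrated; activity normalized to no-enzyme and full-enzyme controls.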
row,Compound,Potency
1,C[C@]12CCC(=O)C=C1CC[C@@H]1[C@@H]2[C@@H](O)C[C@@]2(C)[C@H]1CC[C@]2(O)C(=O)COP(=O)(O)O,inactive
2,CCN(CC)CCOc1ccc(-c2nc3cc(Cl)ccc3s2)cc1,inactive
3,C[C@H]1C[C@H]2[C@@H]3CCC4=CC(=O)C=C[C@]4(C)[C@@]3(F)[C@@H](O)C[C@]2(C)[C@@]1(O)C(=O)CO,inactive
4,CCC(=O)NCCC1CCc2ccc3c(c21)CCO3 (configuration not stated),inactive
5,CC(C)(C)C(=O)OCOC(=O)[C@@H]1N2C(=O)[C@@H](N=CN3CCCCCC3)[C@H]2SC1(C)C,inactive
6,CC1(C)C(C=C(Cl)Cl)C1C(=O)OCc1cccc(Oc2ccccc2)c1 (configuration not stated),inactive
7,COC(C(=O)C(O)C(C)O)C1Cc2cc3cc(OC4CC(OC5CC(O)C(O)C(C)O5)C(O)C(C)O4)c(C)c(O)c3c(O)c2C(=O)C1OC1CC(OC2CC(OC3CC(C)(O)C(O)C(C)O3)C(O)C(C)O2)C(O)C(C)O1 (configuration not stated),inactive
8,CC(=O)Oc1c(C)cc(OCC(O)CNC(C)C)c(C)c1C (configuration not stated),inactive
9,CCCC(=O)O[C@]1(C(=O)CCl)[C@H](C)C[C@@H]2[C@H]3CCC4=CC(=O)C=C[C@]4(C)[C@@]3(F)C(=O)C[C@@]21C,inactive
10,C[C@@H]1CCC2[C@@H](C)[C@@H](O)O[C@@H]3O[C@@]4(C)CC[C@@H]1[C@@]23OO4 (some centres not stated),inactive
11,O=C1CSC2(CCN(CCCN3c4ccccc4Sc4ccc(Cl)cc43)CC2)N1,inactive
12,CN(C)CCCN1c2ccccc2C(C)(C)c2ccccc21,inactive
13,COC(=O)[C@H]1[C@H]2C[C@@H]3c4[nH]c5ccccc5c4CCN3C[C@H]2C[C@@H](OC(=O)c2cc(OC)c(OC)c(OC)c2)[C@@H]1OC,inactive
14,O=C(O)CCC(=O)C(=O)O,inactive
15,O=C(Nc1cccc(C(F)(F)F)c1)c1cc(Br)cc(Br)c1O,inactive
16,CCOc1ccc(N=Nc2ccc(N)cc2N)cc1,inactive

row,Compound,Potency
1,C#C[C@]1(O)CC[C@H]2[C@@H]3CCC4=CCCC[C@@H]4[C@H]3C(=C)C[C@@]21CC,inactive
2,CC(=O)Oc1cc(C)c(OC(C)=O)c2ccccc12,inactive
3,CC[N+](C)(C)Cc1ccccc1Br,inactive
4,Nc1c(N=Nc2ccc(-c3ccc(N=Nc4cc(S(=O)(=O)O)c5ccccc5c4N)cc3)cc2)cc(S(=O)(=O)O)c2ccccc12,inactive
5,CC1=C(/C=C/C(C)=C/C=C/C(C)=C/C=C/C=C(C)/C=C/C=C(C)/C=C/C2=C(C)C(=O)CCC2(C)C)C(C)(C)CCC1=O,inactive
6,O=C(O)c1cc(O)c2c(c1)[O][Bi][O]2,inactive
7,CN1Cc2c(N)cccc2C(c2ccccc2)C1 (configuration not stated),inactive
8,CCCCCCCC(=O)O,inactive
9,C[C@]12O[C@H](C[C@]1(O)CO)n1c3ccccc3c3c4c(c5c6ccccc6n2c5c31)CNC4=O,inactive
10,COC(F)(F)C(Cl)Cl,inactive
11,CC(C)=O,inactive
12,CC(C)N=c1cc2n(-c3ccc(Cl)cc3)c3ccccc3nc-2cc1Nc1ccc(Cl)cc1,inactive
13,COc1cc(-c2ccc(-[n+]3nc(-c4ccccc4)nn3-c3ccc([N+](=O)[O-])cc3)c(OC)c2)ccc1-[n+]1nc(-c2ccccc2)nn1-c1ccc([N+](=O)[O-])cc1,inactive
14,CCCCC(C)(O)C/C=C/[C@H]1[C@H](O)CC(=O)[C@@H]1CCCCCCC(=O)OC (some centres not stated),inactive
15,COC(=O)C1=C(C#N)NC(C)=C(C(=O)OC(C)C)C1c1cccc([N+](=O)[O-])c1 (configuration not stated),inactive
16,CO[C@H]1C[C@@H]2CC[C@@H](C)[C@@](O)(O2)C(=O)C(=O)N2CCCC[C@H]2C(=O)O[C@H]([C@H](C)C[C@@H]2CC[C@@H](OCCO)[C@H](OC)C2)CC(=O)[C@H](C)/C=C(\C)[C@@H](O)[C@@H](OC)C(=O)[C@H](C)C[C@H](C)/C=C/C=C/C=C/1C,inactive
